This passage reports Potency and outcome results from PubChem BioAssay (NCATS).

Assay [1] has as its target DNA repair nuclease/redox regulator APEX1 (Homo sapiens) (UniProt P27695). Put plainly: qHTS Validation Assay for Inhibitors of the Human Apurinic/apyrimidinic Endonuclease 1 (APE1) (AID 1705;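 further: TAMRA fluorescence gain over two minutes as APE1 cuts a quenched THF abasic duplex; series mostly up to about 57 µM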). The gist of the method: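 qHTS, 1536-well. APE1 + cpd 15 min RT → 50 nM TAMRA/BHQ-2 THF-abasic dsDNA substrate → kinetic fluorescence, 3 reads/60 s; delta(read3−read1) = reaction progress. No-enzyme buffer = negative control.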

Assay [2] can be described thus: Counterscreen for APE1 Inhibitors: Fluorescent Dye Displacement Validation Assay (AID 1707). In outline: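 Counterscreen flags promiscuous DNA binders: compounds displacing ThO from duplex DNA (abasic THF site, 50 nM) reduce 540 nm emission (480 nm excitation). ThO 250 nM final; Tris-HCl pH 7.5 with NaCl, MgCl2 and Tween-20.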
Assay [3] in a line: qHTS for differential inhibitors of proliferation of Plasmodium falciparum line Dd2 (AID 1882). Further: potency means the concentration at half of the fitted maximal effect; nearly all actives have a fitted effect of over 65% in size. Conditions: Potency: Plasmodium falciparum Dd2 proliferation inhibition. In outline:
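SYBR Green DNA fluorescence (ex 485, em 535 nm) after overnight lysis quantifies parasite growth; compound exposure lasted 72 h at 37 C on infected red cells at 2.5% hematocrit, 0.3% parasitemia (final). Artemisinin 0.29 uM and vehicle wells define normalization.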

The target in assay [4] is Ferritin light chain (Equus caballus) (UniProt P02791). Description: qHTS Validation Assay for Identification of Novel General Anesthetics (AID 2323). Further: series mostly up to about 77 µM. In outline:
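Fluorescence at 535 nm (excitation 380 nm) reported loss of 1-AMA binding to horse-spleen apoferritin (10 uM) in PBS with 50% saturated 1-aminoanthracene, after 10 min room-temperature incubation with compound; values from Hill fits of normalized response.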

The target in assay [5] is ATP-dependent DNA helicase Q1 (Homo sapiens) (UniProt P46063). Description: qHTS Validation Assay for Inhibitors of RecQ-Like Dna Helicase 1 (RECQ1) (AID 2353). The gist of the method: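 RECQ1T1 50 nM; forked duplex (20 bp + 30-nt ss tails) 200 nM, ATP 2 mM final; pH 8.0, 2 mM MgCl2, 2.5 ug/ml poly(dI-dC); 15 min compound preincubation; discontinuous kinetic read over 2 h at RT.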
ATP-dependent DNA helicase Q1 (Homo sapiens), sequence (P46063 whole entry, looked up): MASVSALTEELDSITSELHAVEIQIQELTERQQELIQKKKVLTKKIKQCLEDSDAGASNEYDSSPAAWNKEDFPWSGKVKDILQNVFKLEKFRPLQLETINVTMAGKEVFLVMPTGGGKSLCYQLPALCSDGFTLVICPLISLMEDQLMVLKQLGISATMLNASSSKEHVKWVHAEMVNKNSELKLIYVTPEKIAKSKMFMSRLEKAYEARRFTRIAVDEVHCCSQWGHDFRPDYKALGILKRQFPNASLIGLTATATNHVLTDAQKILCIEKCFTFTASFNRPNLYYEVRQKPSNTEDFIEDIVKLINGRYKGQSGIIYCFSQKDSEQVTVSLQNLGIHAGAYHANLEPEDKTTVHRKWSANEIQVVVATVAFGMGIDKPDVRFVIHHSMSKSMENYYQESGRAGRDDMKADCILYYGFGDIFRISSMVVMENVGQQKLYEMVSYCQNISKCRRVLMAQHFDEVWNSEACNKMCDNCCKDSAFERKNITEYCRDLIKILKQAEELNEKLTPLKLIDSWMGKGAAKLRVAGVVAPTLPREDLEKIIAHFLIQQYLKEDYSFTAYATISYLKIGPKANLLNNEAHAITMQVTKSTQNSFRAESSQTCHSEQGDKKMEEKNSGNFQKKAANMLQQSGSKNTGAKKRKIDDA

Assay [6] concerns the target RecQ-like DNA helicase BLM (Homo sapiens) (UniProt P54132). Description: qHTS Validation Assay for Inhibitors of Bloom's syndrome helicase (BLM) (AID 2364). The gist of the method: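 Forked 20-bp duplex substrate (200 nM, TAMRA/BHQ-2) plus 2 mM ATP added after 15 min compound preincubation with 50 nM enzyme, pH 8.0, poly(dI-dC) 2.5 ug/ml. Strand separation followed by fluorescence (525/598 nm) over 2 h, normalized to enzyme-free and DMSO controls.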

The nature of assay [7]: Validation screen for small molecules that induce DNA re-replication in MCF 10A normal breast cells (AID 463097). Further: nearly all actives have a fitted effect of over 60% in size. The gist of the method:
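Image-based qHTS: normal breast cells are incubated with compound for 48 hr, stained with Hoechst, and scanned for total nuclear fluorescence. Compounds raising the fraction of nuclei with elevated DNA content count as re-replication inducers.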

Assay [8] can be described thus: Quantitative high throughput screen for delayed death inhibitors of the malarial parasite plastid, 96 hour incubation (AID 488745). Further: potency means the concentration at half of the fitted maximal effect; nearly all actives have a fitted effect of over 70% in size. In outline:
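Readout is firefly luciferase luminescence from an integrated reporter in P. falciparum; lower signal marks inhibited growth. Cultures at 2% hematocrit and 0.1% parasitemia were treated with compound across two generations (96 h, 37 C, 5% CO2).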

Assay [9] in a line: Quantitative high throughput screen for delayed death inhibitors of the malarial parasite plastid, 48 hour incubation (AID 488752). Further: potency means the concentration at half of the fitted maximal effect; nearly all actives have a fitted effect of over 65% in size. The gist of the method: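 First, compound was pinned into RPMI 1640 medium containing 0.5% Albumax. Next, reporter-parasite-infected erythrocytes were added to 2% hematocrit and 0.1% parasitemia. After 48 h at 37 C under 5% CO2, luciferase detection reagent was added and luminescence read.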

Assay [10] can be described thus: Validation screen for small molecules that induce DNA re-replication in SW480 colon adenocarcinoma cells (AID 504364). In outline:
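Image-based qHTS: compounds were incubated with SW480 cells for 48 hr, nuclei stained with Hoechst, and per-nucleus fluorescence intensity scanned to flag cells with excess DNA content.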

Assay [11] has as its target Rap guanine nucleotide exchange factor 3 (Homo sapiens) (UniProt O95398). Description: Counterscreen qHTS for agonist of cAMP-regulated guanine nucleotide exchange factor 3 (EPAC1) (AID 1645889). Further: nearly all actives have a fitted effect of over 40% in size. Further: potency means the concentration at half of the fitted maximal effect. In outline:
(§1)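 Rap1B-BODIPY-GDP 250 nM + GDP 50 uM; cpds 7-pt, final 9.74 nM–152 uM (activator mode) or from 7.32 nM upwards (inhibitor mode); RT; FI 480/540 nm at 5 and 30 min, then ± cAMP, reread.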

Assay [12] has the same target. Put plainly: Counterscreen qHTS for antagonist of cAMP-regulated guanine nucleotide exchange factor 3 (EPAC1) (AID 1645888).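 Further: fluorescence loss as bound BODIPY-GDP is released from Rap1B.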 The gist of the method:
as §1

Values without a mark were called inactive. Inconclusive results are not listed. The source made the active and inactive calls. The call rests on the fitted dose curve; in most records, active means well fitted curve in the direction sought with a large enough effect; inconclusive means small, poorly fitted or top-dose-only effect, or another doubt; inactive means no such curve, though single readings can be large; an effect the other way counts as inactive or inconclusive.

RecQ-like DNA helicase BLM (Homo sapiens), sequence (P54132 whole entry, looked up): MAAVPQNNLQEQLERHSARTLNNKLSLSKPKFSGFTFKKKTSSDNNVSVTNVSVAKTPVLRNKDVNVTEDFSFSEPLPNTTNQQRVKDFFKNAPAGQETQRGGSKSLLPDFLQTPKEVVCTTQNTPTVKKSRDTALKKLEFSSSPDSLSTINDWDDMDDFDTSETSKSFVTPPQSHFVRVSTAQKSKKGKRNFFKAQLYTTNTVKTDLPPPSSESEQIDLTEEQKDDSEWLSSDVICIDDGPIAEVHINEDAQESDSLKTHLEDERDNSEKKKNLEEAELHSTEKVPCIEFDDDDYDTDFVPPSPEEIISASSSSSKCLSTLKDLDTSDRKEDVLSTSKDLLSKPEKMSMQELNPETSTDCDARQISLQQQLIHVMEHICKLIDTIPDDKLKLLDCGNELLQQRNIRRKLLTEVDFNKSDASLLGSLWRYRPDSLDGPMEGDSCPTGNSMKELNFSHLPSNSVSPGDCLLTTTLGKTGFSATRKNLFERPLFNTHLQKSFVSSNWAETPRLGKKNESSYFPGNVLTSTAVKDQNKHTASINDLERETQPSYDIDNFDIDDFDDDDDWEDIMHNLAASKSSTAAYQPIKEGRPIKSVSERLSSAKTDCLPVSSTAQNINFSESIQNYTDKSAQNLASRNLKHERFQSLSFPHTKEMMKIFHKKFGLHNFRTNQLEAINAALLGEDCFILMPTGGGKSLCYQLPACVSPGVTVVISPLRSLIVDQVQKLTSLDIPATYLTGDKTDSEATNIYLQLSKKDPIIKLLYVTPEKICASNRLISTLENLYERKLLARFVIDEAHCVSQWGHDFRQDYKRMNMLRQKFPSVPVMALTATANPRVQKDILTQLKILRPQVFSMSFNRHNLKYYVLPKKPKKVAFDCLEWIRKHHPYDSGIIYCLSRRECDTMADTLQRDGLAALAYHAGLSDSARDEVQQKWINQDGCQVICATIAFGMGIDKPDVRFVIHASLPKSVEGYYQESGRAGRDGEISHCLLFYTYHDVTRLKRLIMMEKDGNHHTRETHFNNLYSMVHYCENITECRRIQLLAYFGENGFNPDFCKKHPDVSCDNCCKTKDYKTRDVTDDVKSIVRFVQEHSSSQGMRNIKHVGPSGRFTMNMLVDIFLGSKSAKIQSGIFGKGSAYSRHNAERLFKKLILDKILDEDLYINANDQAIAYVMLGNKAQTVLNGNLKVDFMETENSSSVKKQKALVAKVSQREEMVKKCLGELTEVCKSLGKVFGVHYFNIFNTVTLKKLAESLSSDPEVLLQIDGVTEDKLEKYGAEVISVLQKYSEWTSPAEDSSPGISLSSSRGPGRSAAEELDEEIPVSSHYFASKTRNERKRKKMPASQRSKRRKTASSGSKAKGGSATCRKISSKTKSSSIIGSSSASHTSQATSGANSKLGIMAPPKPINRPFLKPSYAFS
DNA repair nuclease/redox regulator APEX1 (Homo sapiens), sequence (P27695 whole entry, looked up): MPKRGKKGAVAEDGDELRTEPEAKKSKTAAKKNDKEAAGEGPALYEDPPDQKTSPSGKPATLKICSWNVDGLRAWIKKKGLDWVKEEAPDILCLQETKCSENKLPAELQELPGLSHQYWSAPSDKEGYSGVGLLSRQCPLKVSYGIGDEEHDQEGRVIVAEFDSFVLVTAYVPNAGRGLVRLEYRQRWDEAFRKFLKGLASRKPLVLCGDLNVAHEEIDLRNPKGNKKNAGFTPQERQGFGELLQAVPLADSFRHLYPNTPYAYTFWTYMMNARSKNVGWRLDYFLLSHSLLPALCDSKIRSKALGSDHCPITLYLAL
Rap guanine nucleotide exchange factor 3 (Homo sapiens), sequence (O95398 whole entry, looked up): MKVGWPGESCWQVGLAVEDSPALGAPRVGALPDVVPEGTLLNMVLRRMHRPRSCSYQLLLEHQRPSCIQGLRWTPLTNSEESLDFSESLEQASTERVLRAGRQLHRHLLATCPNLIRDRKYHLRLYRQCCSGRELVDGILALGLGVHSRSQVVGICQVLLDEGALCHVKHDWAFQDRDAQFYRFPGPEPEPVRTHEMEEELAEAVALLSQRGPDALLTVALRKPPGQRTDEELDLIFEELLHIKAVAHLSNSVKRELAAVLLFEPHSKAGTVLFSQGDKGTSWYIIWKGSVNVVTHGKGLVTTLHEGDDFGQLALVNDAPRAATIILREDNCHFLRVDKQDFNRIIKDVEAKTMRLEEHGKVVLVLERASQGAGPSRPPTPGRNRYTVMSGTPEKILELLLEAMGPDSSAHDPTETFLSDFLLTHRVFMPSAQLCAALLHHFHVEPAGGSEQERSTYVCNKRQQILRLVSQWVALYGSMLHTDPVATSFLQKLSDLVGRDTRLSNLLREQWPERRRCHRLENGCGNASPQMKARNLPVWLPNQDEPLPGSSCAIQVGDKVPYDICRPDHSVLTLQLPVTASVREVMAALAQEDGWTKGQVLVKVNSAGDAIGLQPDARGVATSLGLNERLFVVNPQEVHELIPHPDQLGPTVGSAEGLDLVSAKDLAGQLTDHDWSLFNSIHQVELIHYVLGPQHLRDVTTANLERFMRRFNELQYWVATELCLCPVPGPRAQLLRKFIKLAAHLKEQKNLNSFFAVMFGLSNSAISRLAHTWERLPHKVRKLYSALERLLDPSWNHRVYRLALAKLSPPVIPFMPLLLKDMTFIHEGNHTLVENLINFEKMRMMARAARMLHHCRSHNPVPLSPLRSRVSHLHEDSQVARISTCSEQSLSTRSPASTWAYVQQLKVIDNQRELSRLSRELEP
Ferritin light chain (Equus caballus), sequence (P02791 2-175 limits assumed): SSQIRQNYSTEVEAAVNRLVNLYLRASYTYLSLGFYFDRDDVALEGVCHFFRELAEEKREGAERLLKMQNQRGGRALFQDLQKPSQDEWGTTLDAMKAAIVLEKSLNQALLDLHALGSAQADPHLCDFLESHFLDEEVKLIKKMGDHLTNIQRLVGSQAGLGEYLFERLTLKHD

On to `C=C[C@@H]1CN2CC[C@@H]1C[C@@H]2[C@H](O)c1ccnc2ccc(OC)cc12`, for which the Potency result in assay [1], in assay [6], in assay [7] and in [10] was “inactive” in each case. Also, the molecule was classed as inactive in [2], in assay [4] and in [5]. For the same molecule, the Potency in [3] was 126 nM (active); in assay [8], 16.5 nM (active); in assay [9] it was 26.2 nM (active).

Take `CCOC(=O)c1sc(NC(=O)CN2C(=O)NC3(CC(C)CC(C)(C)C3)C2=O)cc1C` (stereo not drawn): in assay [11], the Potency was 89100 nM (active).

Take `CN(C)/C=C/c1onc(-c2c(Cl)cccc2Cl)c1C#N`: the Potency entry in assay [12] and in [11] was “inactive” in each case.
